Drawing on PubChem BioAssay, this text covers composite z-score and z-score for 17 molecules.

Assay [1] deals with Human papillomavirus type 1a protein E7 (residues 44-93). In words: HPV1a E7 fragment binders on microarrays, primary screen, biochemical, small-molecule microarray, residues 44-93, 635 nm fluorescence (AID 1108).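 Also: E7 fragment applied at 1 µg/mL in TBST for 1 h at 4 C; score combines spot fluorescence with its signal to noise ratio.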 The note with it: small-molecule microarray binding, fluorescence 635 nm; higher = more signal.
Assay [2] can be described thus: modulators of HCV replicon luciferase signal, primary screen, HCV replication inhibitor project, Huh7 cells, luciferase reporter (AID 1109).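 Also: huh7 hepatoma cells harbouring a luciferase neomycin HCV replicon reporter; luciferase luminescence as measure of HCV replicon replication; test concentration not given here.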 The note with it: 48 h, higher = more signal. Background: Replicon systems follow genome replication, usually without infectious particles.
Assay [3] concerns the target Left-right determination factor 2 (Homo sapiens) (UniProt O00292). In words: LEFTY2 binders on small-molecule microarrays, primary screen, biochemical, small-molecule microarray, 635 nm fluorescence scan (AID 1110). The conditions noted are these: LEFTY2 binding, higher = more signal.
For assay [4], the target named is Calmodulin-1 (Homo sapiens) (UniProt P0DP23). In words: CALM1 binders on microarrays, EGTA buffer, profiling panel, biochemical, small-molecule microarray, Cy5-labelled CALM1 (AID 1111).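 Also: labelled calmodulin applied in Tris saline Tween buffer holding calcium plus EGTA and DTT.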 The conditions noted are these: Cy5-CALM1 binding fluorescence, higher = more signal.
The target is the same in assay [5]. Description: calcium-bound CALM1 binders on microarrays, profiling panel, artefact control for SMM control-protein annotation, biochemical, small-molecule microarray, Cy5-labelled CALM1, plus calcium (AID 1112).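 Also: score merges spot fluorescence with signal to noise from triplicate slides.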 The note with it: Cy5-CALM1 binding fluorescence, higher = more signal.
Assay [6] is described as follows: small-molecule microarray binders of probe aWnt5a, primary screen, biochemical, biotinylated probe, 635/667 nm fluorescence (AID 1113).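 Also: score merges 667 nm fluorescence intensity with signal-to-noise per printed feature.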 The note with it: higher = more signal.
Assay [7] is described as follows: small-molecule microarray binders of probe aShh, primary screen, biochemical, biotinylated probe, 635/667 nm fluorescence (AID 1114).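 Also: probe is biotin-labelled aShh protein from a stem cell growth factor screen; measures binding of labelled protein to compounds printed on the slide; score merges feature fluorescence at 667 nm with signal-to-noise.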 The conditions noted are these: higher = more signal.
Assay [8] is described as follows: small-molecule microarray binders of probe aNog, primary screen, biochemical, biotinylated probe, 635/667 nm fluorescence (AID 1115).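 Also: probe is biotinylated aNog protein used at 0.15 µg/mL for 1 h at 4 C; z-score combines 667 nm fluorescence of each spot with its signal to noise.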 The note with it: higher = more signal.
Assay [9] deals with Torsin-1A-interacting protein 1 (Homo sapiens) (UniProt Q5JTV8). Description: LAP1 binders from COS7 cell lysate, primary screen, small-molecule microarray, 635/667 nm fluorescence (AID 1116). The note with it: COS7-hLAP1 lysate binding, 635 nm fluorescence, higher = more signal.
Chain of Torsin-1A-interacting protein 1 (Homo sapiens) (Q5JTV8 whole entry, looked up): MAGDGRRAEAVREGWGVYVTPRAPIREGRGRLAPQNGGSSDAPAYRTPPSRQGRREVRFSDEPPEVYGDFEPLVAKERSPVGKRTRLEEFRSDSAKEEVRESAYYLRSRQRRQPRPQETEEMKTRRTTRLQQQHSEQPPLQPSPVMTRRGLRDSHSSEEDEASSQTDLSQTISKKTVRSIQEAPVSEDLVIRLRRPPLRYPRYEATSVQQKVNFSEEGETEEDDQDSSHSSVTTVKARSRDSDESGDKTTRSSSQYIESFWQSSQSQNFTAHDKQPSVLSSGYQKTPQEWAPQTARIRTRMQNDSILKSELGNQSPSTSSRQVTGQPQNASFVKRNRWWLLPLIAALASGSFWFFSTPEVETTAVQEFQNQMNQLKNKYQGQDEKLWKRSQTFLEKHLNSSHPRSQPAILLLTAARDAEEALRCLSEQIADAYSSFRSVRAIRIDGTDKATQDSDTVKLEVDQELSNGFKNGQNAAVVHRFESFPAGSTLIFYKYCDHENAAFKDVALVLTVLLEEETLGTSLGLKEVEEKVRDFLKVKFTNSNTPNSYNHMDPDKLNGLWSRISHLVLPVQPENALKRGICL
Assay [10] has as its target Alpha-bungarotoxin (Bungarus multicinctus) (UniProt P60615). In words: alpha-bungarotoxin binders on microarray, profiling panel, artefact control for SMM control protein annotation, biochemical, small-molecule microarray, Alexa647 label, 635/667 nm fluorescence (AID 1117). The conditions noted are these: alpha-BTX-A647 binding fluorescence, higher = more signal.

Chain of Left-right determination factor 2 (Homo sapiens) (O00292 whole entry, looked up): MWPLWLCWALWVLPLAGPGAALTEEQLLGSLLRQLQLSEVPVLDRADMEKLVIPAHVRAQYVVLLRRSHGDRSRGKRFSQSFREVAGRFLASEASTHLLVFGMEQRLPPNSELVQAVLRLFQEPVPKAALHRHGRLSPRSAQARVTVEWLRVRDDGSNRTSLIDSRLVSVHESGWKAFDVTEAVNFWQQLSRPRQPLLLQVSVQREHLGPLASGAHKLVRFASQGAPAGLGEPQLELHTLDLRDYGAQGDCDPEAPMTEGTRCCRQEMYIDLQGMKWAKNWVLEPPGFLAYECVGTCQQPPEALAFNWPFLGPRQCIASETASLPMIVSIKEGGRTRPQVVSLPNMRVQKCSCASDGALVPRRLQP
Chain of Alpha-bungarotoxin (Bungarus multicinctus) (P60615 whole entry, looked up): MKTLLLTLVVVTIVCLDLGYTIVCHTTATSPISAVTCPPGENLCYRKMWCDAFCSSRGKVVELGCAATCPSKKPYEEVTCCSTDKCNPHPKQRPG

With `COC(=O)C1(C)C=C2C(=C(c3ccccc3)C(=O)C2C)CN1` (stereo not given), the composite z-score in assay [1] was -1.06; in [3], -1.3; in [4], 0.29; in assay [5], -0.0125; in assay [6], -0.034; in assay [7], -0.119. Besides, the composite z-score is 1.74 in [8], 1.72 in assay [9] and -0.422 in assay [10]. In addition, the z-score in [2] was -0.546.

Consider `COC(=O)C1=CCC(c2cccc(Cl)c2)O1` (stereo not given), for which the composite z-score is 0.387 in assay [1]; 0.106 in [3]; 0.0588 in [4]; -0.23 in [5]; -0.0286 in assay [6]; -0.291 in assay [7]. Besides, the composite z-score came to 0.287 in [8], 0.0692 in [9] and 0.648 in assay [10]. In addition, the z-score in assay [2] was -2.31.

With `C=CCOC(=O)[C@H]1[C@@H]2C(=O)O[C@@H](c3ccccc3)[C@@H](c3ccccc3)N2[C@@H](c2ccc(OCCOC(=O)[C@H]3C[C@H]4C(=O)N5CCC[C@H]5C(=O)N4[C@H]3c3cccc(OCCO)c3)cc2)[C@]12C(=O)Nc1ccc(I)cc12`, the composite z-score worked out at 1.43 in [1]; 1.29 in assay [3]; 2 in assay [4]; 0.977 in [5]; 0.995 in [6]; 1.97 in [7]. Further, the composite z-score was found to be 2.7 in assay [8], 3.33 in assay [9] and 1.69 in assay [10]. In [2], this molecule yielded a z-score of -0.38.

On to `COC(=O)[C@H](C)NC(=O)CCC1CC(OC(=O)NCc2cccc3ccccc23)CC2(CCCC(COC(=O)NCCc3ccc(Cl)cc3)O2)O1` (stereo not given in full), for which the composite z-score in [1] was 0.953; in assay [3], 0.451; in assay [4], 0.866; in assay [5] it was -0.0789; in [6], -0.0075; in assay [7], -0.138. The results for the composite z-score in assay [8], in assay [9] and in assay [10] were -0.213, 0.33 and 0.171, respectively. In addition, in assay [2], the z-score is -1.05.

Take `[N-]=[N+]=NCc1ccccc1[C@@H]1OC(c2ccc(OCCCO)cc2)=N[C@]1(Cc1ccccc1)C(=O)N1CCOCC1`: the composite z-score in [1] stood at 0.0452; in assay [3], 0.343; in assay [4] it was 1.93; in assay [5], 1.05; in assay [6], 0.141; in assay [7] it was 0.26. For the same molecule, the results for the composite z-score in [8], in assay [9] and in assay [10] were 1.9, 3.31 and 1.62, respectively. In [2], this molecule showed a z-score of -2.03.

Regarding `CC(C)=NOCc1cccc(-c2cc(-c3ccccc3)no2)c1`, the composite z-score in assay [1] is 0.332; in assay [3], 0.71; in assay [4], 0.0463; in [5] it was -0.823; in assay [6], -0.0874; in assay [7] it was 0.0952. Also, the results for the composite z-score in assay [8], in assay [9] and in [10] were -0.161, 0.237 and 0.553, respectively. The same molecule returned a z-score in [2] of -0.149.

For `COC(=O)[C@H](C)NC(=O)CCC1CC(OC(=O)NCCc2ccc(F)cc2)CC2(CCCC(COC(=O)NCCc3ccc(Cl)cc3)O2)O1` (stereo not given in full), the composite z-score in assay [1] is 1.29; in [3] it was 1.2; in [4], 0.922; in [5] it was 0.232; in assay [6], -0.224; in [7] it was -0.138. For the same molecule, the figures for the composite z-score in [8], in assay [9] and in assay [10] were -0.299, 0.428 and 0.763, respectively. In addition, the z-score in assay [2] is -0.0845.

Turning to `CC(C)=CCCC(C)=CCON=C1[C@H]2CCn3c(=O)n(Cc4cc5c(cc4Cl)OCO5)c(=O)n3[C@H]2[C@H](O)[C@@H]2O[C@H]12`, the composite z-score in [1] is -0.118; in assay [3], 0.463; in assay [4], -0.175; in assay [5] it was -0.591; in assay [6], 0.0388; in assay [7], -0.138. The figures for the composite z-score in assay [8], in [9] and in assay [10] were -0.181, 0.989 and -0.112, respectively. In addition, the z-score in [2] was -0.78.

For the molecule `NCCCCCNC(=O)[C@@H]1C[C@@H]2C(=O)N3CCC[C@H]3C(=O)N2[C@@H]1c1cccc(OCCO)c1`, the composite z-score in assay [1] was 0.933; in [3], 0.781; in [4], 1.38; in assay [5], 0.929; in assay [6] it was 0.0024; in assay [7] it was 0.315. Moreover, the values for the composite z-score in assay [8], in [9] and in [10] were 1.55, 1.72 and 0.482, respectively. Further, the z-score in [2] is -1.03.

Consider `CCc1cc2c(nc1CC)CCN(CCC(C)=NOC(C)CN1CCCc3nc(C)c(C)cc31)C2` (stereo not given), for which the composite z-score in assay [1] is 1.13; in assay [3] it was 0.482; in [4], 0.276; in assay [5], -0.544; in [6] it was 0.245; in assay [7], 1.38. The composite z-score in [8] turned out to be 0.774; in assay [9], 0.849; in [10] it was 1.21. Moreover, the z-score in assay [2] was -2.1.

On to `Cn1cccc1C(O)C1C=CC2C(=O)NC(=O)C2N1Nc1ccccn1` (stereo not given), for which the composite z-score in [1] is -1.15; in assay [3], -0.136; in assay [4], -0.0487; in assay [5] it was -0.472; in assay [6], -0.0512; in assay [7], 0.0723. Moreover, the composite z-score in [8] was -0.0446; in assay [9], -0.0327; in [10], -0.086. This molecule had a z-score in assay [2] of -0.803.

With `C=CC[C@@H]1C=C[C@H](ON=C(C)CCN2CCc3nc(CC)c(CC)cc3C2)[C@@H](CO)O1`, the composite z-score was 0.714 in assay [1]; 0.83 in [3]; -0.42 in assay [4]; -1.34 in assay [5]; 0.0634 in [6]; 0.0952 in assay [7]. Moreover, the figures for the composite z-score in assay [8], in assay [9] and in [10] were 0.222, 0.779 and 0.243, respectively. Further, the z-score in assay [2] is -1.57.

Regarding `CO[C@H]1O[C@H](CO)[C@@H](OC(=O)Nc2ccc3c(c2)OCO3)[C@H](OC(=O)Nc2ccccc2-c2ccccc2)[C@@H]1OC(=O)Nc1ccccc1-c1ccccc1`, the composite z-score in assay [1] worked out at 1.36; in assay [3], 0.232; in assay [4], 1.6; in assay [5], 0.116; in [6], 0.0601; in assay [7], 0.184. Also, the composite z-score stood at 0.902 in [8], 1.28 in [9] and 0.614 in [10]. The same molecule returned a z-score in assay [2] of -2.26.

As for `O=C(NN=C1C[C@@H](O)[C@@H](O)[C@@H]2[C@@H]3C(=O)N(c4cccc(Oc5ccccc5)c4)C(=O)[C@@H]3CC[C@H]12)OCc1ccccc1`, the composite z-score in assay [1] is -0.142; in assay [3] it was 0.0075; in assay [4], 0.0088; in [5], -0.312; in assay [6], -0.0664; in assay [7], 0.3. The composite z-score was 0.116 in [8], -0.0681 in assay [9] and 1.05 in [10]. Also, the z-score in assay [2] was -0.597.

For `CCN1C(=O)[C@H]2[C@H]3[C@H](O)[C@H](O)CC(=NOC[C@@H](C)[C@H](OCc4ccccc4)C(C)C)[C@@H]3CC[C@H]2C1=O`, the composite z-score in [1] was 0.306; in assay [3], 0.358; in assay [4], 0.809; in [5], 0.484; in [6], -0.133; in assay [7], -0.262. Moreover, the values for the composite z-score in [8], in [9] and in assay [10] were 0.124, 0.329 and 0.234, respectively. For the same molecule, the z-score in assay [2] was -1.47.

As for `CC(CCN1CCc2nc(-c3ccccc3)c(-c3ccccc3)cc2C1)=NO[C@@H](C)c1cn([C@H](CO)Cc2ccccc2)nn1`, the composite z-score was -0.127 in assay [1]; 0.555 in assay [3]; 0.0845 in assay [4]; 0.444 in [5]; -0.139 in assay [6]; -0.221 in assay [7]. The results for the composite z-score in assay [8], in assay [9] and in [10] were -0.305, -0.273 and 1.42, respectively. Also, the z-score in [2] is -0.985.

With `CCOc1ccc(N2C(=O)/C(=C/C=C/c3ccccc3OC)S(=O)(=O)C2c2cccc([N+](=O)[O-])c2)cc1` (stereo not given), the composite z-score in assay [1] is -0.432; in assay [3] it was 0.49; in assay [4] it was 1.27; in assay [5], 0.545; in [6], 0.0017; in assay [7], -0.2. Further, the composite z-score amounted to 0.0373 in [8], 0.351 in [9] and 0.321 in [10]. In [2], the z-score is -2.17.
